From PubChem BioAssay
Hits are enriched below; roughly 8.3% of the tested compounds scored in any of these assays.
FMDV antiviral = antivirals against foot and mouth disease virus; FMDV antiviral cell-based qHTS; Potency, µM (series often up to 57.9 µM), actives largely listed as inhibitors; 410,000 compounds, 1.2% hits; calls by dose curve; tested in HEK293T cells; note: read-out not given here; nearly all actives have a fitted effect of over 45% in size
HCMV inh = human cytomegalovirus inhibition; HFF cells, HCMV-luciferase reporter, 72 h; stronger effect = lower value; activity change, negative = inhibition, % at 57.5 µM; 410,000 compounds, 4.5% hits; AID 1259415; in the data active = activity change below about -60%; inconclusive = no clear call, values can overlap the other calls; inactive = above about -39%
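Cell-based, HFFs, 1000 cells/well, 16 h 37C; cpds in DMSO + HCMV-luc, MOI 1 PFU/cell; 72 h 37C; OneGlo luminescence after 5 min RT; norm. to buffer vs Salinomycin 10uM.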
LASV entry inh = inhibitors of Lassa virus binding or cell entry; Lassa virus pseudotype entry inhibition, cell reporter; 300,000 compounds, 1.2% hits; Potency, µM (top dose mostly 37.9 µM), most hits filed as inhibitors; calls by dose curve; tested in HEK293 cells; note: nearly all actives have a fitted effect of over 50% in size
MARV entry inh = blocks Marburg virus binding to or entry into cells. Marburg virus pseudotyped entry inhibition, cell reporter. Potency, µM (series often up to 37.8 µM), actives largely listed as inhibitors. 300,000 compounds, 1.8% hits. AID 540276; calls by dose curve; tested in HEK293 cells
FBPA Giardia inh = blocks Giardia fructose-bisphosphate aldolase activity. purified Giardia FBPA. Potency, µM (titrated, usually from 59.6 µM), most hits filed as inhibitors. 290,000 compounds, 0.71% hits. AID 2451; note: nearly all actives have a fitted effect of over 55% in size
Target sequence (A8B2U2 whole entry, looked up): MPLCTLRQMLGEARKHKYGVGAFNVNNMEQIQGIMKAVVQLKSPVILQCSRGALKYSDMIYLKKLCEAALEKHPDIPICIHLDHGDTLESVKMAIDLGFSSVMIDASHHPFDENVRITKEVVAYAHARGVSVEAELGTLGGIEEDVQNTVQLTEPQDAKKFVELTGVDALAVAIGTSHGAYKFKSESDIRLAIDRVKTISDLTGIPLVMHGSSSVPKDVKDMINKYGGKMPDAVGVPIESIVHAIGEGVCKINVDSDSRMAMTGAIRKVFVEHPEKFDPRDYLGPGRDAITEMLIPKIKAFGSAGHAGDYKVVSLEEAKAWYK
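Giardia FBPA (40 nM reagent) was preincubated 10 min at RT with compound (up to 57.5 uM final), then substrate plus GAPDH/TPI/NAD/arsenate coupling system with diaphorase/resazurin was added; resorufin fluorescence (525/598 nm) was read after 20 min.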
HCV inh = inhibitors of hepatitis C virus infection | Huh7.5.1 HCVcc-Cre infection, luciferase reporter, 44 h | Potency, µM (highest dose often 41.8 µM), most hits filed as inhibitors | 340,000 compounds, 3.4% hits
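Cells seeded at 1,000/well and cultured 4 h, then compounds added followed by HCVcc-Cre virus (~0.5 moi). After 44 h further culture, luciferase substrate was added, plates held 15 min at room temperature, and luminescence read for 15 sec.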
Of the large screens only hits and unclear results are named; the others gave an inactive call. Unless noted, calls come from the whole dose curve; as a rule, active = well fitted curve in the direction sought with a large enough effect; inconclusive = small, poorly fitted or top-dose-only effect, or another doubt; inactive = no such curve, though single readings can be large; an effect the other way counts as inactive or inconclusive.

CCOC(=O)Cc1csc(NC(=O)CSc2ncnc3c2cnn3-c2ccc(OC)cc2)n1	FMDV antiviral 22µM, LASV entry inh 2µM, MARV entry inh inconclusive, HCV inh inconclusive
Clc1cccc(N2CCNCC2)c1Cl	MARV entry inh inconclusive
O=C(Cc1n[nH]c(=O)c2ccccc12)OCC(=O)c1ccc2c(c1)OCCO2	HCMV inh -86.8, LASV entry inh inconclusive, MARV entry inh inconclusive
C/C(CCC1CC(C)OC1=O)=N\NC(N)=S (stereo unspecified)	none (no result: LASV entry inh, MARV entry inh)
COc1ccccc1NC(=O)Nc1nc(CC(=O)NCc2ccccn2)cs1	HCV inh inconclusive (no result: FBPA Giardia inh)
COc1ccc(NC(=S)NNc2ccc([N+](=O)[O-])cc2S(=O)(=O)Nc2ccc(C)cc2C)cc1	HCMV inh -65.8, LASV entry inh inconclusive, MARV entry inh inconclusive, HCV inh 14.1µM
Cc1ccc(NC(=O)Cn2c(=O)n(CCCCC(=O)NCc3ccc4c(c3)OCO4)c(=O)c3ccccc32)cc1	LASV entry inh inconclusive (no result: FBPA Giardia inh, HCV inh)
CCOc1ccc(C(=O)c2ccc(OC)c(O)c2O)cc1	FBPA Giardia inh inconclusive (no result: HCMV inh, LASV entry inh, MARV entry inh, HCV inh)
COc1cc(O)c(C(=O)c2ccccc2)cc1S(=O)(=O)O	none (no result: FMDV antiviral, LASV entry inh, MARV entry inh, HCV inh)
O=C(Nc1cccc(C2=NCCN2)c1)Nc1cccc(C2=NCCN2)c1	HCMV inh -81 (no result: LASV entry inh, MARV entry inh, FBPA Giardia inh)
COc1ccc(-n2nnnc2-c2ccccc2)cc1	HCMV inh -60.4 (no result: FMDV antiviral)
COC(=O)c1cn(C(=O)c2ccc(OC)cc2)c2ccccc12	HCMV inh -65, MARV entry inh inconclusive, HCV inh inconclusive
CC1=C(c2ccccc2)C(=O)C(C)(C)CC1=O	none (no result: FMDV antiviral, LASV entry inh, MARV entry inh, FBPA Giardia inh, HCV inh)
Nc1ccc(N2CCCCC2)cc1N1CCCCC1	FMDV antiviral inconclusive, HCMV inh -68.9, LASV entry inh inconclusive, MARV entry inh inconclusive, FBPA Giardia inh inconclusive, HCV inh inconclusive
COC(=O)c1cc(CNC(=O)c2cccc(N(C)C)c2)cc(NC(=O)c2ccccc2Cl)c1	none (no result: HCMV inh, LASV entry inh, MARV entry inh, FBPA Giardia inh, HCV inh)
O=C(Cn1nc2ccccc2n1)N/N=C/c1cc([N+](=O)[O-])ccc1O	LASV entry inh inconclusive, MARV entry inh 10µM, FBPA Giardia inh inconclusive, HCV inh inconclusive
CC1=Nc2cc(C(=O)NCC3CCCO3)ccc2Sc2ccc(C)cc21 (stereo unspecified)	HCMV inh -72 (no result: LASV entry inh, MARV entry inh, FBPA Giardia inh)
COCCn1c(C)cc(C(=O)COC(=O)c2ccccc2Br)c1C	FMDV antiviral 35µM, HCMV inh -82 (no result: LASV entry inh, MARV entry inh)
CCOC(=O)C1(CC2CC2)CCN(Cc2cn(C)c3ccccc23)CC1	HCMV inh inconclusive, LASV entry inh inconclusive, MARV entry inh inconclusive, HCV inh 10µM
CCOC(=O)N1CCC(N(CCOC)C(=O)Nc2ccc(CC)cc2)CC1	none (no result: FMDV antiviral)
CC1=NOC(=O)/C1=C/c1ccc(O)c(Cl)c1	FMDV antiviral 18µM, HCMV inh inconclusive
Cc1cccc(-n2c(SCc3cc(=O)n4ccsc4n3)nc3ccccc32)c1	FBPA Giardia inh inconclusive, HCV inh 7.9µM
Cc1nc2c([nH]c3ccc(Br)cc32)s1	HCMV inh inconclusive, HCV inh 10µM
C(=Cc1cnc2ccccc2n1)c1ccc2c(c1)OCO2	FMDV antiviral 1.8µM, HCMV inh -81 (no result: LASV entry inh, MARV entry inh, FBPA Giardia inh, HCV inh)
O=C(CSc1nccn1Cc1ccccc1)NCc1ccccc1Cl	none (no result: MARV entry inh, FBPA Giardia inh, HCV inh)
COc1cc(C(=S)N2CCCCC2)ccc1O	FBPA Giardia inh inconclusive (no result: FMDV antiviral)
Cc1ccc(SCc2cc(=O)n3ccsc3n2)c(C)c1	none (no result: FMDV antiviral, HCMV inh, LASV entry inh, MARV entry inh)
COc1cc(-c2noc(-c3ccc(NC4CCCC4)c([N+](=O)[O-])c3)n2)cc(OC)c1OC	none (no result: FBPA Giardia inh, HCV inh)
